Results reported in PubChem BioAssay AID602156 (GNF / Scripps Winzeler lab, 2011).
Out of some 5,700 compounds screened, about 280 (4.9%) were called active. No rule for the calls is given here. The list is a sample of the results.

assay: Plasmodium liver-stage growth inhibition, dose response, imaging, Malaria Box, P. yoelii, HepG2-A16-CD81EGFP (AID 602156); settings: P. yoelii liver stage in HepG2-A16-CD81EGFP

outcome, inactive:
COc1ccccc1N1CCN(Cc2cc(C(C)C)c(C)cc2O)CC1
N#CN=C(N)c1sc(Nc2ccccc2)nc1N
CC1[C@H]2NC[C@H](C)C[C@]2(O)O[C@@H]2C[C@H]3[C@@H]4CC[C@H]5C[C@@H](N)CC[C@]5(C)C4CC[C@]3(C)[C@@H]12 (stereo not given in full)
O=C(Nc1ccc(Cl)c(Cl)c1)Nc1ccc(Cl)c(Cl)c1
N=c1c2c(n(Cc3ccc(Cl)c(Cl)c3)c3c1CCC3)CCCC2
COc1ccc(C2CC(=O)C3=C(C2)NC(C)=C(C(=O)OC2CCCC2)C3c2ccccc2)cc1 (stereo not given)
COCCSc1nc2sc3c(c2c(=O)n1-c1ccc(OC)cc1)CCN(C)C3
Cc1ccc2nc3c(c(Nc4ccc(N(C)C)cc4)c2c1)CCC3
Cc1ccc(-c2nc3cc(NC(=O)c4ccc([N+](=O)[O-])o4)ccc3o2)cc1Br
Nc1cc(C(=O)Nc2cccc(C3=NCCN3)c2)ccc1C(=O)Nc1cccc(C2=NCCN2)c1
CCCCCC1CCCc2c1[nH]c1cc(Cl)ccc1c2=O (stereo not given)
O=C(NCc1ccccc1)c1cnc(NCCCN2CCCC2)nc1NCCc1ccccc1
CC(C)c1ccc(C=CC(=O)NCc2ccco2)cc1
CCc1c(C)nc(SCC(=O)NNC(C)=O)[nH]c1=O
FC(F)(F)c1cccc(-c2nc3c(s2)CN(C2CCCC2)CC3)c1
Cc1c(/C=C2\SC(=Nc3ccccc3F)N(C3CCCCC3)C2=O)c2ccccc2n1CC(N)=O
Clc1ccc(-c2nc3ncc(Cl)cc3[nH]2)cc1
COc1cccc(-c2ccc(O)c(CN3CCC(C)CC3)c2)n1
Clc1ccc(Nc2nc(NCc3ccco3)c3ccccc3n2)cc1
CCOC(=O)c1sc(NC(=O)CSc2nnc(CNC(=O)COc3ccc(Cl)cc3)n2C)c(C(=O)OCC)c1C
COc1ccc(N=C(C)C2=C(O)c3ccccc3C2=O)c(OC)c1
CN(C)c1ccc(/C=C/C=C/c2cc[n+](C)cc2)cc1
CCCCCCCCCCOC(=O)Cn1c(C)[n+](C)c2ccccc21
COCCn1nnnc1C(c1cc2cc3c(cc2[nH]c1=O)OCCO3)N1CCC(O)CC1 (stereo not given)
COc1cc2nc(NCc3ccccn3)n3nc(-c4ccccc4)nc3c2cc1OC
CCN1C(=S)NC2c3cc(C)ccc3OC13CCCC23 (stereo not given)
Cc1ccc(NC(=O)CCCCC(=O)Nc2ccc(C)c(Br)c2)cc1Br
C#CC(C)(C)NC(=O)c1ccc(-c2ccc(CC)cc2)cc1
CCC(c1nc2ccccc2c(=O)n1-c1cccc(C)c1)N(CCc1ccccc1)C(=O)Nc1c(C(C)C)cccc1C(C)C (stereo not given)
CCC(c1nc2ccccc2c(=O)n1-c1cccc(C)c1)N(Cc1ccccc1)C(=O)Nc1c(C(C)C)cccc1C(C)C (stereo not given)
